Results as given in ChEMBL document CHEMBL3988442, “University of Dundee, Small-Polar-MMV Screening Library” (2021).
The campaign covered roughly 69,000 compounds. About 420 (0.61%) showed an effect of 50% or more. The list comes from a sample in which strong results are over-represented; it also holds similar structures and randomly drawn compounds.

These molecules were tested against T1, Histidine--tRNA ligase (Leishmania infantum) (UniProt A4I591) (assay: Leishmania infantum Histidine tRNA synthetase (LdHisRS)). Details: 30 µM.
T1 sequence (whole entry): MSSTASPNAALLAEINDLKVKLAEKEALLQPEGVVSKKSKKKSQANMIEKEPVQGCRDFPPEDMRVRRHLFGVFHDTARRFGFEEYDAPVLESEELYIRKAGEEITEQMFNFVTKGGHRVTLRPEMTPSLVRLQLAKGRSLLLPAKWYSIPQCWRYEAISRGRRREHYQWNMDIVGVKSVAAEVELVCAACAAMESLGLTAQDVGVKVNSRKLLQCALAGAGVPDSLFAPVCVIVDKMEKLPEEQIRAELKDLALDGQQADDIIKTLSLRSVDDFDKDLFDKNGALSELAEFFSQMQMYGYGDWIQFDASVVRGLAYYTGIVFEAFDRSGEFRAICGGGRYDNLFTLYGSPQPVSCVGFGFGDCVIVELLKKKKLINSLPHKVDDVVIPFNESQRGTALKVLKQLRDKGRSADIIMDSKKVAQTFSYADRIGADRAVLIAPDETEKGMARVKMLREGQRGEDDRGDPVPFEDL
Format: functional
Set-up: scale not given: in the data most compounds retested in dose-response had high values
`c1cncc(NCCNC2CCSCC2)c1` showed a Percent Effect of 8.57%.
For `Cc1nc(N2CCCC2)nc2c1CCN(C(=O)C1CCCC1)CC2`, the Percent Effect was 23.3%.
`CN(C)C(=O)[C@H]1C[C@@H]2CN(c3ncccn3)C[C@H]1O2` showed a Percent Effect of 22.2%.
With `O=C(Nc1c(N2CCCC2)cccc1N1CCCC1)c1ccccn1` the Percent Effect was 84.6%.
`CCn1nc2c(cc1=O)CN(Cc1cc(C)on1)CC2` showed a Percent Effect of 21.2%.
Work on `Cc1ccc(C)c(CC(=O)Nc2cccc(C(=O)N(C)C)n2)c1` yielded a Percent Effect of 17.1%.
`O=C(NC[C@H]1CCCC[C@H]1O)c1cccc2[nH]c(-c3ccco3)nc12` gave a Percent Effect of 29.7%.
Work on `Nc1cc(-c2nccnc2N2CCCC2)c2cc[nH]c2n1` yielded a Percent Effect of 20.2%.
`O=C(NCc1cccnc1)[C@H]1C[C@@H]2CCN(c3ccncn3)C[C@H]2O1` was tested, and the Percent Effect was 15.3%.
`Cc1ncnc(N2CCCN(c3nc4ccccc4s3)CC2)c1C` showed a Percent Effect of 25.7%.
Work on `Cc1cnc(N2CC[C@@]3(O)CCCC[C@H]3C2)nc1-c1ccnn1C` yielded a Percent Effect of -3.33%.
`O=C1OCCN1CC(=O)N1C[C@H]2CC[C@@H]1CN(Cc1cscn1)C2` gave a Percent Effect of -18.2%.
Work on `CN1CC(NC(=O)CCOc2cccc(Cl)c2)CC1=O` (centres undefined) yielded a Percent Effect of 4.22%.
`Cc1ccc(CN2C[C@@H]3C[C@H](C(=O)NCC4CC4)N(C)[C@@H]3C2)o1` showed a Percent Effect of 10.1%.
For `CNC(=O)[C@@H]1[C@@H](c2ccccc2)CN2CCN(Cc3cccs3)C[C@H]12`, the Percent Effect was 6.12%.
Molecule `CCN1CC2(CCOCC2)c2cc(NS(=O)(=O)CC)ccc21` has a Percent Effect of 75.2%.
In the case of `Cn1cc(CN2CC[C@H]3O[C@H](C(=O)NCc4ccco4)CC[C@H]32)cn1`, the Percent Effect is reported as 9.43%.
`COc1ncc(NS(=O)(=O)c2ccc(F)cc2F)cn1` gave a Percent Effect of 12.8%.
Work on `COc1ccc(-n2c(CO)nc3ccccc32)cc1CO` yielded a Percent Effect of 34.3%.
Work on `Cc1cc(O)ccc1-c1cc(-c2cnn(C)c2C2CC2)c(C#N)c(N)n1` yielded a Percent Effect of 29.1%.
`NCc1ccnc(Oc2ccc(F)cc2)c1` gave a Percent Effect of 30.1%.
For `Cc1noc(C(C)Nc2ccc(N3CCOCC3)cc2C)n1` (centres undefined), the Percent Effect was 63%.
`Cc1cnc(CNCc2cnc(-c3ccccc3C)s2)cn1` was tested, and the Percent Effect was 11.7%.
`Cc1cccc(CN2C[C@@H]3CN(C(=O)c4ccnnc4)C[C@@H]3C2=O)c1` gave a Percent Effect of 28.6%.
For `CN(Cc1nccs1)c1nccc(N2CCN[C@H]3CS(=O)(=O)C[C@H]32)n1`, the Percent Effect was 14.5%.
`Cn1nc2c(cc1=O)CN(Cc1nc(C3CC3)no1)CC2` showed a Percent Effect of 102%.
In the case of `CCCN(C(=O)c1cnccn1)c1nc2c(s1)CCc1c-2cnn1C`, the Percent Effect is reported as 94.8%.
In the case of `CC1=C(C#N)C(=O)N(C)C(=O)/C1=C\C1=Cc2ccccc2OC1`, the Percent Effect is reported as 92.1%.
Molecule `COc1cccc(C(=O)N2CCCCC2c2nccs2)c1OC` (centres undefined) has a Percent Effect of 4.39%.
`CCCn1nc2c(cc1=O)CN(CCCN1CCCC1=O)CC2` was tested, and the Percent Effect was 52.4%.
`O=C(c1ncccn1)N1C[C@H]2CCC[C@@]2(COCc2cccnc2)C1` was tested, and the Percent Effect was -3.92%.
In the case of `O=C(Nc1cccc2ccccc12)N1CCC(N2CCSCC2)CC1`, the Percent Effect is reported as 18.3%.
For `CNC(=O)[C@@]12CCCN(c3ncccn3)[C@@H]1CN(c1ncc(F)cn1)C2`, the Percent Effect was 16.8%.
`Cc1noc(C)c1CNc1ccc2nc(C3CC3)sc2c1` was tested, and the Percent Effect was 75.9%.
`c1cncc(N2CCCC3(CCN(CCN4CCCC4)CC3)C2)c1` showed a Percent Effect of 15.3%.
`CCN(CCN1CCOCC1)C(=O)c1cccnc1` was tested, and the Percent Effect was 5.71%.
`CCc1ccccc1OCCN(C)C(=O)CN1CCCC1` gave a Percent Effect of 22.2%.
Work on `O=C(Cc1cccc(F)c1)N1C[C@H]2CN(Cc3cccnc3)C[C@H]2C1` yielded a Percent Effect of 3.85%.
With `COc1cccc([C@@H]2N[C@H](c3nccs3)Cc3ccsc32)c1OC` the Percent Effect was 9.86%.
For `Cc1noc([C@H]2C[C@H]3OCC[C@H]3N(C3CCC3)C2)n1`, the Percent Effect was -1.06%.
`CCCS(=O)(=O)N1CCO[C@H]2[C@@H](Oc3cccnc3)CC[C@@H]21` gave a Percent Effect of 16.4%.
`CCC1CN(CC(=O)NCCN2CCCC2)c2ccccc2S1` (centres undefined) was tested, and the Percent Effect was 31.5%.
`CC(C)n1nc2c(cc1=O)CN(c1ncnc3ccsc13)CC2` gave a Percent Effect of 11.7%.
`O=C(c1ccccn1)N1C[C@@H]2CC[C@H](C1)N(C(=O)CCc1ccsc1)C2` was tested, and the Percent Effect was 10.4%.
`CCc1cc(N2CCS(=O)(=O)CC2)n2nc(C)c(C)c2n1` was tested, and the Percent Effect was 13.3%.
Work on `Cc1nnc(NCC(c2ccco2)N(C)C)c(C#N)c1C` (centres undefined) yielded a Percent Effect of 54.8%.
Work on `Cn1ncc2c1NC(=O)CC2c1c(Cl)cccc1Cl` (centres undefined) yielded a Percent Effect of 25%.
`CN(C)C(=O)N1C[C@@H]2CCCO[C@@H]2[C@H](N(C)Cc2ccco2)C1` gave a Percent Effect of 11.4%.
With `Cn1cccc1C(=O)N1CC[C@H]2[C@@H]1CCC(=O)N2CC1CC1` the Percent Effect was 21.1%.
`Cn1ncc2c1NC(=O)CC2c1c(F)cccc1Cl` (centres undefined) was tested, and the Percent Effect was 20%.
`CCCn1nc2c(cc1=O)CN(Cc1nnc(C3CC3)o1)CC2` was tested, and the Percent Effect was 24.5%.
In the case of `CC(C)n1ncc2c1NC(=O)CC2c1ccccc1Cl` (centres undefined), the Percent Effect is reported as 22.5%.
`CS(=O)(=O)N1C[C@H]2CCC[C@@]2(COc2ccccn2)C1` gave a Percent Effect of 10.3%.
`COc1cccn(Cc2nnc(-c3cccnc3)o2)c1=O` was tested, and the Percent Effect was 39.3%.
